In PubChem BioAssay (Tox21):
Activity calls are given as the source filed them. The call rests on the fitted dose curve; in most records, active means well fitted cell-killing curve with a large enough effect in the repeat runs; inconclusive means weak or mixed curves, or effect the other way; inactive means flat fitted curve, though single readings scatter.

Experiment: qHTS assay to identify small molecule HDAC inhibitors - cell viability counter screen (AID 1259365); further: nearly all actives have a fitted effect of over 50% in size
Conditions: HCT-116 viability, CellTiter-Glo ATP luminescence, 2 h; series mostly up to 92.4 µM; activity change, negative = cytotoxicity: at the top concentration
Text: U.S. Tox21 Program National Center for Advancing Translational Sciences [NCATS] NIH Chemical Genomics Center [NCGC] U.S. Environmental Protection Agency [EPA] National Institutes of Environmental Health Sciences [NIEHS] National Toxicology Program [NTP] U.S. Food and Drug Administration [FDA] Tox21 Assay Overview: Histone deacetylases (HDACs) are a group of epigenetic enzymes that regulate gene expression by histone deacetylation. HDACs are capable of introducing epigenetic modifications and such aberrations contribute to the onset and progression of several human diseases, thus making HDACs a popular therapeutic target. For identifying endogenous class I/II HDAC inhibitors a homogenous, luminogenic HDAC I/II cell based assay was used to measure the relative activity of class I and II HDACs from cells. Wild type HCT-116 cells were used to screen Tox21 compound libraries for identifying class I/II HDAC inhibitors.
Tox21 Assay Protocol Summary: HCT-116 cells were dispensed at 1,500 per well in 5uL of culture medium into white solid bottom 1536-well plates (Greiner Bio-One, Monroe, NC) using a Multidrop Combi (Thermo Scientific, Waltham, MA) dispenser. The assay plates were incubated at 37 C and 5% CO2 for an overnight, and then 23nL of compounds dissolved in DMSO and positive control were transferred using a Pintool station (Wako, San Diego, CA). The assay plates were incubated at 37C and 5% CO2 for 2hr. After compound treatment, 4uL of CellTiter-Glo reagent (Promega Corporation, Madison, WI) was added to each well of the assay plates using Flying Reagent Dispenser (FRD, Aurora Discovery, San Diego, CA) and incubated the assay plates at room temperature for 30min. The luminescence signal was quantified using a ViewLux plate reader (Perkin Elmer, Shelton, CT).
On the % scale 0 is the no-effect control and ±100 the full control effect; potency means the concentration at half of the fitted maximal effect.

Structure (SMILES)	activity change, negative = cytotoxicity	Potency
N[C@@H](CSSC[C@H](N)C(=O)O)C(=O)O	2.74% [at 0.349 µM] (inactive)	–
c1ccc(Sc2ccccc2)cc1	-1.94% (inactive)	–
CCCOc1sc(C(=O)N2CCC(c3cc(CN)ccc3F)CC2)c(C)c1Br	–	62.8 µM (active)
CC(=O)OC1CCCCC1	1.46% (inactive)	–
c1ccc2c(c1)CCC2	1.26% (inactive)	–
O=S(=O)(O)c1cc(S(=O)(=O)O)c2ccc3c(S(=O)(=O)O)cc(S(=O)(=O)O)c4ccc1c2c43	1.04% [at 19 µM] (inactive)	–
CCOC(=O)COc1ccc(C)cc1	2.75% (inactive)	–
CCN(CC)CCCN(c1ccccc1)C1Cc2ccccc2C1	-1.3% [at 42.5 µM] (inactive)	–
NCCCC(O)(P(=O)(O)O)P(=O)(O)O	6.56% [at 42.5 µM] (inactive)	–
CC(CN(C)C)CN1c2ccccc2CCc2ccccc21 (stereo not given)	-3.05% [at 42.5 µM] (inactive)	–
O=c1cccc[nH]1	2.23% (inactive)	–
CCCCCCCOC(=O)c1ccc(O)cc1	–	inactive
CC(C)c1ccccc1N	4.43% (inactive)	–
C[C@]12CC[C@H]3C(=CCc4cc(O)ccc43)[C@@H]1CCC2=O	1.11% (inactive)	–
CC=O	5.01% (inactive)	–
O=C1NCN(c2ccccc2)C12CCN(CCCC(c1ccc(F)cc1)c1ccc(F)cc1)CC2	-8.74% [at 42.5 µM] (inactive)	–
CCCCOC(=O)C(C)CC (stereo not given)	0.0709% (inactive)	–
C=CCCCCCCC=C	-1.8% (inactive)	–
NCCCCCCNCCCCCCN	-4.12% (inactive)	–
Cc1ccc(-n2[nH]c(C)c(N=Nc3cccc(-c4cccc(C(=O)O)c4)c3O)c2=O)cc1C	1.85% [at 42.5 µM] (inactive)	–

Structure (SMILES)	activity change, negative = cytotoxicity	Potency
CCC1(c2cnc[nH]2)Cc2ccccc2C1	-0.73% [at 42.5 µM] (inactive)	–
O=C1NC2CCCCN2C12CCN(CCCN1c3ccccc3CCc3ccc(Cl)cc31)CC2 (stereo not given)	6.63% [at 42.5 µM] (inactive)	–
C=CC(C)(CCC=C(C)C)OC(=O)/C=C/c1ccccc1 (stereo not given)	-11.4% (inactive)	–
CC(C(O)c1ccccc1)N(C)CCOC(c1ccccc1)c1ccccc1 (stereo not given)	-6.58% [at 42.5 µM] (inactive)	–
COc1ccc(-n2nc(CCC(=O)N(C)O)cc2-c2ccc(Cl)cc2)cc1	6.11% [at 42.5 µM] (inactive)	–
CCOCOCC	3.31% (inactive)	–
CCC(=O)OCCc1ccccc1	0.81% (inactive)	–
CC(=O)c1ccccc1N	-1.1% (inactive)	–
Cc1cn[nH]c1	1.96% [at 42.5 µM] (inactive)	–
O=C1NCCN1CCN1CCC(c2cn(-c3ccc(F)cc3)c3ccc(Cl)cc23)CC1	7.77% [at 42.5 µM] (inactive)	–
C/C=C/C(=O)Oc1c(CCCCCC(C)C)cc([N+](=O)[O-])cc1[N+](=O)[O-]	9.45% (inactive)	–
C=CC(=C)CCC=C(C)C	-2.21% (inactive)	–
CC(NCCC(c1ccccc1)c1ccccc1)c1ccccc1 (stereo not given)	-1.53% [at 42.5 µM] (inactive)	–
CCC1CCCCC1	-1.83% (inactive)	–
CCCCCCCC/C=C\CCCCCCCC(=O)OCCOC(=O)CCCCCCC/C=C\CCCCCCCC	-0.377% (inactive)	–
CCCC(O)C(O)CO (stereo not given)	0.351% (inactive)	–
CCCCCCCC(C)=O	-0.918% (inactive)	–
[O]=[Zr]	0.556% (inactive)	–
CCCCNc1c(C(=O)OCC)c(C)nc2c1cnn2CC	-11.2% [at 42.5 µM] (inactive)	–
Cc1cc(C)c(C=O)c(C)c1	3.09% (inactive)	–
